From paper PMC8222333, “AsCas12a ultra nuclease facilitates the rapid generation of therapeutic cell medicines” come the findings set out here.

The chains are these.
B1: AGCC (dsDNA)
DNA 1: GCTATCTAGTGCTCAGTACGCACTGAGCCAGGAAACTTCTGGCAGGACCAGGTCATGAGATCGGAAGAGCACACGTCTGAACTCCAGTCA
DNA 2: TGACTGGAGTTCAGACGTGTGCTCTTCCGATCTCATGACCTGGTCCTGCCAGAAGTTTCCTGGCTCAGTGCGTACTGAGCACTAGATAGC
RNA: AAUUUCUACUCUUGUAGAUAGGAAACUUCUGGCAGGACC
B2: ATGG (dsDNA)
DNA 1: GCTATCTAGTGCTCAGTACGCACTGATGGAGGAAACTTCTGGCAGGACCAGGTCATGAGATCGGAAGAGCACACGTCTGAACTCCAGTCA
DNA 2: TGACTGGAGTTCAGACGTGTGCTCTTCCGATCTCATGACCTGGTCCTGCCAGAAGTTTCCTCCATCAGTGCGTACTGAGCACTAGATAGC
RNA: AAUUUCUACUCUUGUAGAUAGGAAACUUCUGGCAGGACC
B3: CAAA (dsDNA)
DNA 1: GCTATCTAGTGCTCAGTACGCACTGCAAAAGGAAACTTCTGGCAGGACCAGGTCATGAGATCGGAAGAGCACACGTCTGAACTCCAGTCA
DNA 2: TGACTGGAGTTCAGACGTGTGCTCTTCCGATCTCATGACCTGGTCCTGCCAGAAGTTTCCTTTTGCAGTGCGTACTGAGCACTAGATAGC
RNA: AAUUUCUACUCUUGUAGAUAGGAAACUUCUGGCAGGACC
B4: ATAC (dsDNA)
DNA 1: GCTATCTAGTGCTCAGTACGCACTGATACAGGAAACTTCTGGCAGGACCAGGTCATGAGATCGGAAGAGCACACGTCTGAACTCCAGTCA
DNA 2: TGACTGGAGTTCAGACGTGTGCTCTTCCGATCTCATGACCTGGTCCTGCCAGAAGTTTCCTGTATCAGTGCGTACTGAGCACTAGATAGC
RNA: AAUUUCUACUCUUGUAGAUAGGAAACUUCUGGCAGGACC
B5: ATCG (dsDNA)
DNA 1: GCTATCTAGTGCTCAGTACGCACTGATCGAGGAAACTTCTGGCAGGACCAGGTCATGAGATCGGAAGAGCACACGTCTGAACTCCAGTCA
DNA 2: TGACTGGAGTTCAGACGTGTGCTCTTCCGATCTCATGACCTGGTCCTGCCAGAAGTTTCCTCGATCAGTGCGTACTGAGCACTAGATAGC
RNA: AAUUUCUACUCUUGUAGAUAGGAAACUUCUGGCAGGACC
B6: ATCC (dsDNA)
DNA 1: GCTATCTAGTGCTCAGTACGCACTGATCCAGGAAACTTCTGGCAGGACCAGGTCATGAGATCGGAAGAGCACACGTCTGAACTCCAGTCA
DNA 2: TGACTGGAGTTCAGACGTGTGCTCTTCCGATCTCATGACCTGGTCCTGCCAGAAGTTTCCTGGATCAGTGCGTACTGAGCACTAGATAGC
RNA: AAUUUCUACUCUUGUAGAUAGGAAACUUCUGGCAGGACC
B7: AGCT (dsDNA)
DNA 1: GCTATCTAGTGCTCAGTACGCACTGAGCTAGGAAACTTCTGGCAGGACCAGGTCATGAGATCGGAAGAGCACACGTCTGAACTCCAGTCA
DNA 2: TGACTGGAGTTCAGACGTGTGCTCTTCCGATCTCATGACCTGGTCCTGCCAGAAGTTTCCTAGCTCAGTGCGTACTGAGCACTAGATAGC
RNA: AAUUUCUACUCUUGUAGAUAGGAAACUUCUGGCAGGACC
B8: AGCG (dsDNA)
DNA 1: GCTATCTAGTGCTCAGTACGCACTGAGCGAGGAAACTTCTGGCAGGACCAGGTCATGAGATCGGAAGAGCACACGTCTGAACTCCAGTCA
DNA 2: TGACTGGAGTTCAGACGTGTGCTCTTCCGATCTCATGACCTGGTCCTGCCAGAAGTTTCCTCGCTCAGTGCGTACTGAGCACTAGATAGC
RNA: AAUUUCUACUCUUGUAGAUAGGAAACUUCUGGCAGGACC
B9: AGGC (dsDNA)
DNA 1: GCTATCTAGTGCTCAGTACGCACTGAGGCAGGAAACTTCTGGCAGGACCAGGTCATGAGATCGGAAGAGCACACGTCTGAACTCCAGTCA
DNA 2: TGACTGGAGTTCAGACGTGTGCTCTTCCGATCTCATGACCTGGTCCTGCCAGAAGTTTCCTGCCTCAGTGCGTACTGAGCACTAGATAGC
RNA: AAUUUCUACUCUUGUAGAUAGGAAACUUCUGGCAGGACC
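Further: relative affinity from the bound to unbound sequence frequency ratio in Spec-seq.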

One assay deals with dAsCas12a S542R (Acidaminococcus sp., UniProt U2UMQ6 1-1307, S542R;D908A;E993A;D1235A). As to the kind of experiment: Spec-seq (native PAGE EMSA with sequencing of bound and unbound); 25 mM Tris-HCl pH 7.4, 150 mM KCl, 5 mM MgCl2, 10% glycerol, 1 mM DTT, 40 ng/uL salmon sperm DNA; 400 nM Cas12a, 480 nM crRNA, 50 nM library, 37 C 1 h; native PAGE at room temperature; high values mean tight binding. Conditions: protein: recombinant. In general terms: Mobility shift assays separate free from complexed probe on a gel.
As for B1, the binding signal was -8.34 lnKA.
Still for that read-out and setting: the figure for B2 is -8.74 lnKA.
Consider B3, for which the binding signal was -8.57 lnKA.
Still for that read-out and setting: the figure for B4 is -8.39 lnKA; for B5 it is -6.64 lnKA; for B6 it is -4.3 lnKA.
On the same count and under the same terms, the figure for B7 is -8.99 lnKA.
Same read-out and setting: next, B8: -8.91 lnKA.
On to B9, for which the binding signal was -8.3 lnKA.

For another assay, the target named is d-enCas12a (Acidaminococcus sp., UniProt U2UMQ6 1-1307, E174R;S542R;K548R;D908A;E993A;D1235A). The description is as above. Conditions: protein: recombinant.
For the molecule B1, the binding signal was -2.31 lnKA.
Same read-out and setting: the figure for B2 is -5.71 lnKA.
For B3, the binding signal is -5.66 lnKA.
The same measure, in the same setting: next, B4: -4.61 lnKA; B5: -3.44 lnKA.
The same measure, in the same setting: next, B6: -0.902 lnKA; B7: -4.97 lnKA; B8: -4.77 lnKA.
The same measure, in the same setting: next, B9: -5.79 lnKA.

The target in a further assay is d-enCas12a-Ultra (Acidaminococcus sp., UniProt U2UMQ6 1-1307, E174R;S542R;K548R;M537R;F870L;D908A;E993A;D1235A). Described as above. Conditions: protein: recombinant.
In the case of B1, the binding signal is -0.527 lnKA.
As for B2, the binding signal was -3.4 lnKA.
On the same count and under the same terms, the figure for B3 is -3.35 lnKA; for B4 it is -1.84 lnKA.
The same measure, in the same setting: the figure for B5 is -0.793 lnKA; for B6 it is -0.294 lnKA; for B7 it is -1.83 lnKA.
Still for that read-out and setting: the figure for B8 is -1.73 lnKA; for B9 it is -3.34 lnKA.
